Sampled rows, rich in hits. Any-hit rate of the full collection: about 4.5%.
697 NFkB inh = inhibitors of PMA/ionomycin-induced NF-kB reporter, 697 cells, primary screen, B-cell NF-kB inhibitor project, cell-based, luminescence, uHTS | inhibition, % at 4 µM | 697 B-cell NF-kB luciferase reporter, 16 h | 0.33% of 330,000 active | AID 435022, 2010; in the data active = inhibition above about 35%
aSyn UTR inh = MLPCN primary screen, SNCA 5' untranslated region. 0.82% of 300,000 active. inhibition, % (tested at 7.5 µM). alpha-synuclein 5'UTR reporter, inhibitor activity; in the data active = inhibition above about 60%;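 note: H4 neuroglioblastoma cells stably carrying SNCA 5'UTR luciferase fusion; 0% = DMSO wells and 100% = positive control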
Mdm2-MdmX inh = inhibitors of human Mdm2-MdmX association, primary screen, cell-based, luminescence, split luciferase, SaOS-2, uHTS. 3% of 330,000 active. inhibition, % at 8 µM. AID 485346, 2010. Protein Mdm4 (Homo sapiens) + E3 ubiquitin-protein ligase Mdm2 (Homo sapiens), …. SaOS-2 split-luciferase Mdm2/MdmX complementation;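 active = inhibition of at least 50% at 8 µM in the primary screen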
Target sequence (O15151 whole entry, looked up): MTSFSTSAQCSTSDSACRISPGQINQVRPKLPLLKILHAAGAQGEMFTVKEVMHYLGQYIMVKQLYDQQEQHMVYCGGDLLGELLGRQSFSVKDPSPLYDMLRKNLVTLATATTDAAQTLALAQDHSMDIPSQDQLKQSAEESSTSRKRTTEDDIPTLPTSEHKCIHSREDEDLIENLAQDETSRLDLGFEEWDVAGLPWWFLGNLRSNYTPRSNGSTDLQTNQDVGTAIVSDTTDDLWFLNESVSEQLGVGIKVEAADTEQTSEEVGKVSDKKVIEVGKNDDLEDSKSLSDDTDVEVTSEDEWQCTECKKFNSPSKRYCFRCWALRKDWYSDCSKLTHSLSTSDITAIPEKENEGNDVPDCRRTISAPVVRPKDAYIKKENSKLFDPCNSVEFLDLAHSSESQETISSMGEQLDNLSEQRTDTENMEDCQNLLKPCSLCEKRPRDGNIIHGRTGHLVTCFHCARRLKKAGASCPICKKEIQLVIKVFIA
Target sequence (Q00987 whole entry, looked up): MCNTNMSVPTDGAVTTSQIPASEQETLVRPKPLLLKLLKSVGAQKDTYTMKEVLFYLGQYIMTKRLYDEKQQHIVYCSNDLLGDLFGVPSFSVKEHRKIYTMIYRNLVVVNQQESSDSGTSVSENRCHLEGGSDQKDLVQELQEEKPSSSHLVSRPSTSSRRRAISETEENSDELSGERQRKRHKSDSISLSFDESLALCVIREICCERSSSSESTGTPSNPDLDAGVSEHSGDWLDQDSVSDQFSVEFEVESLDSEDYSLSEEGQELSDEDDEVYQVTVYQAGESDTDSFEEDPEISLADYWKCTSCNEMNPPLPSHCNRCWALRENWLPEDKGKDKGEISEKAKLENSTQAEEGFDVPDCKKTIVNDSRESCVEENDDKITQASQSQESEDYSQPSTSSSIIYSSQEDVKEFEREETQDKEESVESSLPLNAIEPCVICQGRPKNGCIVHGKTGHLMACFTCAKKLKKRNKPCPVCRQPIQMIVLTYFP
Jurkat NFkB inh = inhibitors of induced NF-kB luciferase reporter, primary screen, TCR NF-kB activation inhibitor project, cell-based, luminescence, uHTS; Jurkat, PMA/ionomycin-induced NF-kB luciferase reporter; inhibition, % at 4 µM; 0.53% of 330,000 active; in the data active = inhibition above about 50%
CSC inhib = cancer stem cell viability inhibitors, primary screen, luminescence; cancer stem cell-like cells viability; inhibition, % at 7.5 µM; 1.1% of 300,000 active; AID 2717, 2010; in the data active = inhibition above about 75%; tested in HMLE shEcad cells
Gli-Sufu antag = Gli-Sufu pathway antagonists, primary screen, luciferase luminescence, Sufu-KO-LIGHT cells, uHTS | inhibition, % at 5 µM | 0.74% of 340,000 active | Sufu-KO-LIGHT fibroblasts, Gli luciferase reporter luminescence | AID 588413, 2011;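 active = inhibition above about 55%, limit read from the data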;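 note: 0% = DMSO-treated cells and 100% = wells with medium but no cells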
Mdm2 MdmX conf = Mdm2-MdmX complex disruptors, retested hits, confirmation, luminescence, single concentration. AID 489028, 2010. shares compounds with Mdm2-MdmX inh. 55% of 10,000 active. inhibition, % at 8 µM. Mdm2-MdmX binding, luminescent assay; in the data active = inhibition above about 40%
FLuc counter = full-length luciferase signal inhibition, confirmation, counter-screen for Mdm2/MdmX interaction inhibitor project, cell-based, single concentration, SaOS-2; shares compounds with Mdm2-MdmX inh; SaOS-2 full-length luciferase counterscreen, luminescence; inhibition, % at 8 µM; 77% of 6,200 active; AID 504607, 2011;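 active = mean inhibition at 8 µM reaching about 37%, which flags the compound as non-specific, limit read from the data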;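 note: p53-null SaOS-2 cells with luciferase driven by a doxycycline-inducible promoter; compound on cells about two nights before reading with doxycycline added after day one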
* hit, by the source's call; nt = no result shown.

SMILES | 697 NFkB inh | aSyn UTR inh | Mdm2-MdmX inh | Jurkat NFkB inh | CSC inhib | Gli-Sufu antag | Mdm2 MdmX conf | others
O=C(NC1CCCCC1)c1ccc(S(=O)(=O)c2ccccc2Cl)c([N+](=O)[O-])c1 | -10.9 | -94.9 | 77.0* | 16.6 | 9.5 | nt | 65.8* | FLuc counter=17.2
CCC(=O)Nc1nonc1-c1nc2ccccc2n1Cc1ccccc1 | -9.7 | 46.7 | 38.1 | -0.8 | 31.8 | -3.8 | nt
C=CCn1c(C)cc(C(=O)COC(=O)CNC(=O)c2ccccc2)c1C | -22.3 | -31.3 | 28.8 | -14.8 | 2.7 | -18.4 | nt
O=C1C(Cl)=C(NC(=O)c2ccccc2)C(=O)C(Cl)=C1NC(=O)c1ccccc1 | -15.5 | -37.3 | 87.1* | -0.4 | nt | 14.1 | 41.5* | FLuc counter=14.1
COc1ccc(N2CCN(C(=O)NC(=O)c3ccc(Cl)cc3)CC2)cc1 | 15.5 | 22.5 | 28.7 | -10.5 | -4.5 | -4.2 | nt
O=C1c2ccccc2-c2onc3ccc(Oc4ccccc4)c1c23 | -58.7 | -22.9 | 96.3* | 49.3 | nt | -7.4 | 63.3* | FLuc counter=50.5*
Cc1ccc(N(CCC#N)C(=O)CSc2nnc3ccccn23)cc1 | 5.0 | nt | 0.6 | -9.3 | nt | -2.5 | nt
CC(=O)Nc1nonc1-c1nc2ccccc2n1C | 10.1 | -7.1 | 8.8 | -5.8 | -0.9 | 1.0 | nt
Cc1ccc(OCC(=O)Nc2ccc(Cl)cc2)c(-n2nc3ccccc3n2)c1 | 8.3 | 35.7 | 77.6* | -4.9 | 17.5 | 2.7 | 71.8* | FLuc counter=80.6*
CCC(=O)NC(=S)Nc1ccc(NC(=O)c2cc3ccccc3o2)c(OC)c1 | -22.4 | -25.6 | 54.2* | -22.0 | 8.7 | -9.6 | -3.3
Cc1ccc(S(=O)(=O)N2CCN(CC3CC4C=CC3C4)CC2)cc1 (stereo not drawn) | -10.1 | -3.2 | 21.6 | 13.9 | nt | 13.3 | nt
CCOc1cc(S(=O)(=O)n2ccc(C)n2)ccc1Br | 15.3 | -6.8 | 80.9* | -2.5 | 4.7 | 16.4 | -1.8
O=C(O)c1ccccc1Oc1ccc(Oc2ccccc2)cc1 | 2.8 | 1.4 | 13.2 | 12.5 | 1.7 | -6.7 | nt
CC(=O)Nc1ccc(S(=O)(=O)Nc2ccc3c(c2)C(=O)OC3)cc1 | 15.4 | -5.9 | -3.1 | 6.7 | nt | nt | nt
O=C(Nc1cccc(Cl)c1)c1nc[nH]c1C(=O)NCCN(CCNC(=O)c1[nH]cnc1C(=O)Nc1cccc(Cl)c1)CCNC(=O)c1[nH]cnc1C(=O)Nc1cccc(Cl)c1 | 18.8 | nt | 75.4* | 6.4 | nt | 2.2 | 23.6
Cc1c(C(=O)NN)sc(=S)n1C | 11.4 | -35.6 | 13.2 | -0.8 | 1.0 | 1.9 | nt
C=C[C@H](CC(C)C)N(Cc1ccccc1)S(=O)(=O)N(Cc1ccccc1)[C@@H](C=C)CC(C)C | 3.6 | nt | 83.5* | 8.7 | 15.9 | 11.6 | 20.9
COc1cc(-c2n[nH]c(=S)n2-c2ccc(C)cc2)cc(OC)c1OC | 7.1 | 2.5 | 5.3 | 1.2 | 0.7 | 11.7 | nt
COc1ccc2c(C(=O)CCl)c[nH]c2c1 | 18.8 | 13.9 | 56.5* | 27.0 | -2.7 | 0.1 | 52.7* | FLuc counter=24.1
CC(C)(C)NC(=O)NC(=O)COC(=O)C1CCN(S(=O)(=O)c2cccs2)CC1 | 12.3 | nt | -22.0 | 0.3 | nt | 10.2 | nt
Cc1ccc(S(=O)(=O)c2c(C)nn(C(C)(C)C)c2OC(=O)C2CCCC2)cc1 | 4.4 | -26.8 | 69.9* | 4.3 | 32.7 | 4.7 | 23.6
O=C(c1cnn(C(=O)c2ccco2)c1)c1cc(F)ccc1O | -2.8 | nt | 29.3 | 1.2 | 5.0 | 5.7 | nt
COc1cc2cc(CN(CCc3ccccc3C)C(=S)NCCCN(C)C)c(=O)[nH]c2cc1OC | -1.4 | 4.9 | 54.9* | -12.3 | 2.5 | 12.8 | 22.4
CCc1nnc(NC(=O)c2ccc(S(=O)(=O)N(CCOC)CCOC)cc2)o1 | 18.2 | -4.4 | 4.7 | 5.1 | -3.8 | -9.1 | nt
